Screen size: about 69,000 compounds; about 8,600 (12%) showed an effect of 50% or more. The sample holds strong results, similar compounds and a random draw of the others, so the mix is not that of the screen.

The subject of the experiment is Plasmodium berghei. Briefly: Screen against P. berghei liver stage (PbLuc), transformed with Luciferase, at 10uM. It counts as functional, HepG2. The note with it: tested at 10 uM.
Take `CC(c1cccc(-c2ncc(C#N)c(N)n2)c1)N(C)C` (centres undefined): the INHIBITION is -0.996%.
For the compound `CN(Cc1ccncc1)C(=O)NCc1nnc2n1CCCCC2`, the INHIBITION is listed as -4.94%.
As for `Cc1nc(CN2CCCC(N(C)Cc3nc(C)c(C)o3)C2)no1` (centres undefined), the INHIBITION is recorded as -31.8%.
For `Cc1nnsc1C(=O)NCc1cccnc1N(C)C` the value was 51.5%; for `Cc1ccc(CCC(=O)N2CCC(Nc3cccnn3)CC2)cc1`, 52.5%; for `c1cc(CO[C@H]2CC[C@H]3[C@H]2OCCN3Cc2nccs2)ccn1`, 84.7%.
With `O=C(NCCNc1ncccn1)N1CCCC1c1ccc(F)cc1` (centres undefined), the INHIBITION is 6.11%.
Regarding `Cc1nccn1C1CCCN(C(=O)CCOCC(F)(F)F)C1` (centres undefined), the INHIBITION came to 1.15%.
Take `Cc1cccc(C)c1OCCC(=O)N1CCC(c2nncn2C)CC1`: the INHIBITION is 55.9%.
In the case of `CCc1c(C(=O)NC2CCS(=O)(=O)C2)cnn1-c1ccc(C)cc1` (centres undefined), the INHIBITION is -17%.
Take `COc1ccc(CNC(Cc2ccsc2)c2ncccc2C)cc1OC` (centres undefined): the INHIBITION stood at 55.05%.
For the compound `Cc1ccc(N2CC[C@@H]3[C@@H]2CCN3C(=O)Cc2ccccc2)nn1`, the INHIBITION turned out to be 69.3%.
The value for `Cc1nn(CC(=O)n2cccn2)c(C)c1I` was 8.53%.
For `Cc1cnc(Nc2cccc(C3CCCN3C(=O)CO)n2)s1` (centres undefined) the value was -0.902%; for `CC(CC(=O)N1CCCS1(=O)=O)c1ccccc1C(F)(F)F` (centres undefined), 50.1%; for `Cn1c(NCC(O)c2ccc(F)c(F)c2)c(C#N)c(=O)n(C)c1=O` (centres undefined), -52.5%.
For `CCN(C)c1ncnc2c1CCN(C(=O)c1cccn1C)CC2` the value was 52%; for `Cc1cc(C)n(CC(=O)NCc2ccccn2)n1`, 3.58%; for `Cc1noc(C)c1C(=O)NCc1cccnc1N(C)C`, -25.66%.
As to `CC(C)c1nnc2n1CCN(C(=O)c1cnc(C3CC3)s1)C2`, the INHIBITION was determined as 43.1%.
With `CNC(=O)CN1CC[C@H]2CN(C(=O)c3ccoc3)C[C@H]2C1`, the INHIBITION was 15.4%.
Regarding `N#Cc1cccc(S(=O)(=O)N2CCCCC2CCN2CCCC2=O)c1` (centres undefined), the INHIBITION was 20.1%.
The value for `O=C(Nc1ccccc1)N1CCN(Cc2noc(C3CC3)n2)CC1` was 17.4%.
For `c1ccc2nc(N3CCCC(Cn4cncn4)C3)cnc2c1` (centres undefined) the value was -2.55%; for `CN(C)C(=O)c1ccc(C2CCCN2C(=O)c2cccc3c2OCC3)s1` (centres undefined), 81.1%; for `Cc1nc(C)n(CC2CCCN(Cc3cccnc3)C2)n1` (centres undefined), -14.6%.
For `Cn1cncc1CN1CCC(O)(Cn2nc(-c3cccs3)oc2=O)CC1` the value was 38.7%; for `CCc1nc(CN(C(C)=O)C2CCN(Cc3ccccc3F)C2)no1` (centres undefined), -11.4%.
Regarding `COCCNC(=O)CN1CC=C(n2c(C)nc(=O)c3ccccc32)CC1`, the INHIBITION was 6.33%.
Regarding `CCCOc1ncccc1CNc1nnc(C)c(C)c1C#N`, the INHIBITION is 41.15%.
The value for `CC(C)c1nc(CN2CCc3onc(-c4cccc(F)c4)c3C2)no1` was 84.1%; that for `CCC1c2ccsc2CCN1C(=O)NCc1cccnc1N(C)C` (centres undefined) was 16.97%; that for `CC(C)C(=O)N1CC[C@H]2N(C)CC[C@@]2(C(=O)Nc2cccnc2)CC1` was -22.2%.
Consider `CC1Cc2ccccc2N1C(=O)Cn1nc(-c2cccs2)ccc1=O` (centres undefined), for which the INHIBITION turned out to be 44.3%.
For `CNC(=O)c1ccc(CN(C(=O)c2scnc2C)C2CC2)cc1` the value was 6.92%; for `CNC(=O)CNC(=O)NCc1cc2c(s1)CCC(C)(C)C2`, 26.1%.
On to `OCC1(O)CCCN(Cc2noc(-c3ccccc3)n2)C1` (centres undefined), for which the INHIBITION is recorded as 9.41%.
The value for `Cn1cc(NC(=O)CNC(=O)N2CCN(c3ccc(Cl)cc3)CC2)cn1` was 28.5%; that for `NC(=O)N1CCC2(CC1)CN(c1ccsc1)C(=O)CO2` was 54.6%; that for `COC(=O)[C@H](C)NC(=O)c1cc(-c2cccc(Cl)c2)no1` was 3.16%.
On to `CC1c2ncc(CN3CCN(C)CC3)n2CCN1CC1CC1` (centres undefined), for which the INHIBITION stood at -10.4%.
For `Cc1cnc(N2CCN3C[C@H](OCc4ccccn4)C[C@H]3C2)nc1` the value was 42.3%.
Turning to `O=C(c1cnccn1)N1CC[C@H]2[C@@H]1CCC(=O)N2c1cccnc1`, the INHIBITION is on record as 22.9%.
For `CC(C(=O)Nc1ccc2ccccc2c1)N1CCC(n2ccnc2)CC1` (centres undefined) the value was 48.8%; for `Cc1ccccc1C(=O)NCCCN1CCc2ccccc2C1`, 25.6%.
The value for `CCCS(=O)(=O)NCc1cccnc1OCC` was -1.53%; that for `Oc1ccccc1-c1n[nH]c(C2CCCO2)n1` (centres undefined) was -3.11%; that for `COCCc1noc(CN(C)C(=O)C(C)N2CCc3ccccc3C2)n1` (centres undefined) was 2.29%.
For the compound `CCCN1C[C@@H]2CC[C@H]1CN(Cc1ccc(-n3cccn3)cc1)C2`, the INHIBITION is listed as 49.5%.
The value for `O=C(c1cc(=O)c(OCc2ccccc2F)co1)N1CCSCC1` was 21.5%; that for `Cc1n[nH]c(SCCNC2CCN(c3nc4ccccc4s3)CC2)n1` was 50.2%; that for `Cc1cc(C)n(CC(=O)Nc2cc(-c3ccncc3)[nH]n2)n1` was 5.94%.
`OC1CCN(C2CCN(Cc3cnc(-c4cccs4)nc3)CC2)CC1`: the INHIBITION worked out at 25.1%.
The value for `Cc1ccc(CN(C)C(=O)c2cnsn2)cc1` was 65.2%.

Values taken from ChEMBL document CHEMBL4513216, “Probing the Open Global Health Chemical Diversity Library for Multistage-Active Starting Points for Next-Generation Antimalarials” (ACS Infect Dis, 2020).
